Measured values: ChEMBL document CHEMBL3988442, “University of Dundee, Small-Polar-MMV Screening Library” (2021)
The whole screen tested about 48,000 compounds, of which about 13,000 (27%) showed an effect of 50% or more. The list shows a part of the results.

What follows are compounds tested on Wolbachia pipientis (assay: Anti-Wolbachia Cell-Based Screen). Conditions: 5 µM.
Type: functional
Parameters: scale not given: in the data most compounds retested in dose-response had high values

Compound | Percent Effect [%]
CC1(C)CN(Cc2ccncc2)CCS1(=O)=O | 93.26
COCCN1C[C@@H]2CN(c3cc(OC)ncn3)CCC[C@]2(C(=O)O)C1.O=C(O)C(F)(F)F | -26.02
Cc1ncncc1-c1ccnc(N)n1 | 103.4
O=C(c1cccn1Cc1cccs1)N1CCN2CCCCC2C1 (stereo not given) | 106.1
Cc1occc1C(=O)N1C[C@H](Oc2ccccn2)[C@H]2OCCC[C@H]21.O=C(O)C(F)(F)F | -5.077
O=C(NCc1ccccn1)NC1CCCN(c2ncccn2)C1 (stereo not given) | 20.37
O=C(CCc1ccsc1)Nc1cnccc1O | 9.927
CCN(C(C)=O)C1CCN(c2nccc(CCC(F)(F)F)n2)C1 (stereo not given) | -1.785
Cc1cc(C)c(CNC(=O)N2CCCC2c2ccccn2)c(=O)[nH]1 (stereo not given) | 93.91
CCn1c(C2CCCN2Cc2noc(C(C)(C)C)n2)nc2ccccc21 (stereo not given) | 117.3
C[S+]([O-])CCCNCc1cc(F)ccc1Br (stereo not given) | 11.95
Cn1cc(CN2CCc3onc(COc4cccnc4)c3C2)cn1.O=C(O)C(F)(F)F.O=C(O)C(F)(F)F | -7.028
Cc1cc(C)c2[nH]c(=O)c(CN3CCCC4(C3)CN(C)C(=O)O4)cc2c1 (stereo not given) | -2.953
O=S(=O)(C1CC1)N1CC[C@]2(C[C@H](OCC3CCOCC3)CO2)C1 | 2.042
CCNC(=O)NC(=O)CNc1cc(C(=O)OC)cc(C(F)(F)F)c1 | -3.63
CCc1nc(C)c(C(C)N(C)CCc2ccncc2)s1 (stereo not given) | 1.512
NC(=O)CCCNC(=O)Cc1cccc(I)c1 | -16.28
O=C(c1cn[nH]c1)N1CCC2(CCCN(Cc3ccc(F)c(F)c3)C2)C1 (stereo not given) | -7.691
Cc1nc(C)n(CC2CN(Cc3nccs3)Cc3nccn3C2)n1.O=C(O)C(F)(F)F (stereo not given) | -6.636
Cc1ccc2nc(CSCC(=O)Nc3nnc(C(C)C)s3)cc(=O)n2c1 | 91.49
CN(Cc1ccc2c(c1)OCO2)Cc1nc(Cc2ccccc2)no1 | -7.147
Cc1cnc(CN(C)C2CCN(Cc3nnc(C4CC4)o3)C2)o1 (stereo not given) | 131.1
Cc1cc(C(=O)N2CCC3(CC2)C(=O)N(C)CCN3CC2CC2)c(C)o1.O=C(O)C(F)(F)F | 105.3
O=C1CCC[C@]2(CN(S(=O)(=O)N3CCOCC3)C[C@H]2c2cccnc2)N1 | 174.7
CC(C)CCc1cc(C(=O)O)nc2[nH]c(=O)[nH]c(=O)c12 | 107.7

Compound | Percent Effect [%]
COCc1ccc(CNc2cnn(C(C)(C)C)c(=O)c2Cl)cc1 | 2.959
Cc1nc2n(n1)CC(NCc1nc(C)c(C)o1)CC2 (stereo not given) | -8.158
CCCc1nc(N2Cc3cnn(Cc4ccc(F)cc4)c3C2)no1 | 5.743
COCCO[C@H]1CCN(c2cc(OC)ncn2)[C@H]1Cc1cccnc1.O=C(O)C(F)(F)F | -7.888
CNC(=O)C1CCN(c2cc(C3CCNCC3)nc(C)n2)C1 (stereo not given) | 9.34
FC(F)Oc1ccccc1CNCc1cc(Br)c2c(c1)OCO2 | 6.017
CS(=O)(=O)c1nccn1Cc1ccncc1 | -5.065
CN(Cc1ccsc1)C(=O)CS(=O)(=O)Cc1ccc(Cl)c(Cl)c1 | -4.981
CC(NC(=O)NCc1ccccc1Cl)c1ccccn1 (stereo not given) | 111.7
CN1CCN(C(CNC(=O)CCn2cccn2)c2cccs2)CC1 (stereo not given) | 11.34
CS(=O)(=O)Cc1cccc(C(=O)NCC2Cc3ccccc3O2)c1 (stereo not given) | -6.812
Cc1ccc(CN2CCC(CNC(=O)Cn3cncn3)CC2)cc1 | -4.206
COCCN1CCc2ncnc(NC(C)C)c2CC1.O=C(O)C(F)(F)F | 87.2
Cc1nn(C)c(N(C)C)c1CNCc1cnn(Cc2ccccc2)c1 | 0.347
c1cnn(CCC2CCCCN2Cc2cnc(C3CCCCC3)nc2)c1 (stereo not given) | -23.18
Cc1nn(CC(=O)O)c(C)c1NS(=O)(=O)c1cccc2ccccc12 | 85.86
O=C(O)C(F)(F)F.O=C(O)C(F)(F)F.c1ccc(CN2CCc3nnc(CN4CCCCC4)n3CC2)nc1 | -3.311
O=C(NC1CC(=O)N(C2Cc3ccccc3C2)C1)c1csnn1 (stereo not given) | -8.023
Cc1c(C(=O)N2CCC(N3CCCCC3)CC2)n(C)c2ccc(Cl)cc12 | 0.1052
Cn1nccc1-c1ncc2c(c1C(=O)O)CCN(Cc1ccncc1)C2.O=C(O)C(F)(F)F.O=C(O)C(F)(F)F | -6.643
CCn1nc(C)c(CN2CCC(c3ccc(C(=O)O)cc3)C2)c1C (stereo not given) | -3.844
Cc1nc(C2CCCN2C(=O)c2cnns2)no1 (stereo not given) | -16.56
CN(C)c1nccc(N(C)Cc2nc3ccccc3n2C)n1 | -8.65
Cn1cc(CN2CCCN(C(=O)c3cc(Cl)cn3C)CC2)cn1 | -17.2
Cc1cccn2c(=O)cc(CN3CCCC3Cn3cccn3)nc12 (stereo not given) | 11.97
